In PubChem BioAssay (NCI):
Compounds without any hit were thinned out: in the full panel of roughly 83,000, 20% have a hit.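 Results are percent growth after 48 hours of single-concentration exposure. 100 means growth as in untreated cells, lower positive values show inhibition; negative values down to -100 show cell death.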 The source made the active and inactive calls. Rule for the calls: active = growth percent below 10; inactive = the rest.

Assays:
Test in all cases: NCI-60 one-dose screen, 48 h (100 = growth as untreated, 0 = no growth, -100 = all killed)
Details in all cases: 10 µM unless noted
EKVX NSCLC = tested on: EKVX NSCLC
SN12C renal = tested on: SN12C renal
UO-31 renal = tested on: UO-31 renal
TK-10 renal = tested on: TK-10 renal
ACHN renal = tested on: ACHN renal
CAKI-1 renal = tested on: CAKI-1 renal
A498 renal = tested on: A498 renal
CCRF-CEM leukemia = tested on: CCRF-CEM leukemia
MOLT-4 leukemia = tested on: MOLT-4 leukemia

Measured: growth

CCCCS(=O)(=O)Oc1ccc(-c2nc(C)c(C(=O)OCC)s2)cc1C=O
inactive: EKVX NSCLC 92.1% | SN12C renal 57.1% | UO-31 renal 57.7% | TK-10 renal 68.8% | ACHN renal 62.7% | CAKI-1 renal 63.7% | A498 renal 77.5% | CCRF-CEM leukemia 15.3% | MOLT-4 leukemia 32.1%

Clc1ccc(/C=C/c2nc(Nc3ccc(Cl)cc3)c3ccccc3n2)cc1
inactive: EKVX NSCLC 90.5% | SN12C renal 103% | UO-31 renal 70% | TK-10 renal 121% | ACHN renal 105% | CAKI-1 renal 90.1% | A498 renal 94.9% | CCRF-CEM leukemia 102% | MOLT-4 leukemia 98.2%

CCOC(=O)C(=CNc1ccccc1[N+](=O)[O-])C(=O)OCC
inactive: EKVX NSCLC 114% | SN12C renal 94.2% | UO-31 renal 78.2% | TK-10 renal 106% | ACHN renal 86% | CAKI-1 renal 98.9% | A498 renal 64.1% | CCRF-CEM leukemia 93.7% | MOLT-4 leukemia 96.1%

CCNCCNc1cc(C2CCCC2)c(C#N)c2nc3ccccc3n12
inactive: EKVX NSCLC 38% | SN12C renal 46.3% | CAKI-1 renal 39.5% | A498 renal 75.4%
active: UO-31 renal -74.9% | TK-10 renal -24.7% | ACHN renal -34.7% | CCRF-CEM leukemia -8.07% | MOLT-4 leukemia -17.9%

O=C1CC(c2ccc3c(c2)OCO3)Nc2cc3c(cc21)OCO3 (stereo unspecified)
active: A498 renal -17.4% | CCRF-CEM leukemia 9.73%
inactive: EKVX NSCLC 36.2% | SN12C renal 22.7% | UO-31 renal 52.6% | TK-10 renal 34.6% | ACHN renal 45.8% | CAKI-1 renal 43.4% | MOLT-4 leukemia 26%

CCc1c(C(=O)N[C@@H]2c3cc(Cl)ccc3CC[C@@H]2O)[nH]c(C)c1C(C)=O
inactive: EKVX NSCLC 76% | SN12C renal 94.7% | UO-31 renal 76.8% | TK-10 renal 87.4% | ACHN renal 77.6% | CAKI-1 renal 71.5% | A498 renal 67.6% | CCRF-CEM leukemia 85.2% | MOLT-4 leukemia 68.8%

CC/C=C/[C@@H]1C=C[C@@H]2CCC[C@H]2[C@@H]1CC[C@H](O)[C@H](C)N
inactive: EKVX NSCLC 82.3% | SN12C renal 41.1% | A498 renal 82.1%
active: UO-31 renal -80% | TK-10 renal 8.1% | ACHN renal -56.8% | CAKI-1 renal -50.6% | CCRF-CEM leukemia -44% | MOLT-4 leukemia -47.2%

COc1ccc(-c2cc(-c3cc(OC)ccc3O)[nH]c(=O)c2C#N)cc1
inactive: EKVX NSCLC 96% | SN12C renal 66.3% | UO-31 renal 44.1% | TK-10 renal 76.1% | ACHN renal 81% | CAKI-1 renal 77.6% | A498 renal 37.5% | CCRF-CEM leukemia 46.3% | MOLT-4 leukemia 32%

CCNCCNc1cc(-c2cccc(C(F)(F)F)c2)c(C#N)c2nc3ccccc3n12
active: EKVX NSCLC -89.5% | SN12C renal -47% | UO-31 renal -81.8% | TK-10 renal -92.9% | ACHN renal -100% | CAKI-1 renal -70.8% | CCRF-CEM leukemia -12.3% | MOLT-4 leukemia -33.2%
inactive: A498 renal 81.4%

CN(C)c1ccc(/C=C/c2c(F)cccc2F)cc1
inactive: EKVX NSCLC 76.2% | SN12C renal 98.2% | UO-31 renal 55.6% | TK-10 renal 109% | ACHN renal 92.7% | CAKI-1 renal 94.6% | A498 renal 77.2% | CCRF-CEM leukemia 101% | MOLT-4 leukemia 97.4%

C=C(C=O)[C@@H]1CC=C(C=O)CC1
active: EKVX NSCLC 2.06% | SN12C renal -14.1% | UO-31 renal -41.7% | TK-10 renal -42.2% | ACHN renal -54.9% | CAKI-1 renal -31.7% | CCRF-CEM leukemia -52.7% | MOLT-4 leukemia -40.8%
inactive: A498 renal 81.7%

CCNCCNc1cc(-c2ccc(C(F)(F)F)cc2)c(C#N)c2nc3cc(Cl)c(Cl)cc3n12
active: EKVX NSCLC -94.2% | SN12C renal -70.9% | UO-31 renal -92.5% | TK-10 renal -94.7% | ACHN renal -100% | CAKI-1 renal -91.5% | A498 renal -40.5% | CCRF-CEM leukemia -48.4% | MOLT-4 leukemia -56.8%

N[C@@H]1CCC[C@H]1NCCCCN1C(=O)c2cccc3cccc(c23)C1=O
inactive: EKVX NSCLC 85.6% | SN12C renal 73.7% | UO-31 renal 56.2% | TK-10 renal 76.6% | ACHN renal 52.9% | CAKI-1 renal 81.3% | A498 renal 34.8% | CCRF-CEM leukemia 98.4% | MOLT-4 leukemia 30.8%

Clc1ccc(-c2nnc(-c3ccco3)o2)cc1
inactive: EKVX NSCLC 100% | SN12C renal 82.6% | UO-31 renal 84.4% | TK-10 renal 120% | ACHN renal 100% | CAKI-1 renal 73.3% | A498 renal 103% | CCRF-CEM leukemia 87.4% | MOLT-4 leukemia 90.1%

CN1CCN(c2ccc(Nc3ncc(Cl)c(NC[C@@H]4CCCO4)n3)cc2)CC1
inactive: EKVX NSCLC 39% | SN12C renal 28.2% | TK-10 renal 23.6% | CAKI-1 renal 26.6% | CCRF-CEM leukemia 28% | MOLT-4 leukemia 16.8%
active: UO-31 renal -15.6% | ACHN renal 1.78% | A498 renal -25%

CN(C)c1ccc2cc(-c3ccccc3F)c(N)nc2c1
inactive: EKVX NSCLC 31.1% | SN12C renal 54.9% | UO-31 renal 34% | TK-10 renal 34.6% | ACHN renal 41.2% | CAKI-1 renal 37.5% | CCRF-CEM leukemia 45.7% | MOLT-4 leukemia 35.1%
active: A498 renal -7.09%

COc1ccc(/C=N/NC(=O)Cn2c(-c3ccc(S(C)(=O)=O)cc3)nc3cc(Cl)ccc32)cc1
active: CCRF-CEM leukemia 1.56%
inactive: EKVX NSCLC 25.3% | SN12C renal 27.3% | UO-31 renal 43.2% | TK-10 renal 36.8% | ACHN renal 30.3% | CAKI-1 renal 42% | A498 renal 21.4% | MOLT-4 leukemia 12.9%

COc1ccc(/C(C)=C(\c2ccc(Cl)cc2)c2ccc(OCCN3CCCCC3)cc2)cc1F
inactive: EKVX NSCLC 47.7% | SN12C renal 47.4% | UO-31 renal 11.6% | TK-10 renal 68.7% | ACHN renal 59.2% | CAKI-1 renal 17.8% | A498 renal 76% | CCRF-CEM leukemia 31% | MOLT-4 leukemia 23.8%

C[C@@H]1C(=O)N(C[C@@H](Cc2ccccc2)NC(=O)OCc2ccccc2)[C@]1(Cc1ccccc1)C(=O)OCc1ccccc1
active: UO-31 renal 8.74% | A498 renal -13.8% | MOLT-4 leukemia 6.42%
inactive: EKVX NSCLC 18.1% | SN12C renal 41.7% | TK-10 renal 21.4% | ACHN renal 22.3% | CAKI-1 renal 34.8% | CCRF-CEM leukemia 67.3%

CNC(=O)NCC1OC(n2cnc3c(NC(=O)Nc4ccccc4)ncnc32)C2OC(C)(C)OC12 (stereo unspecified)
inactive: EKVX NSCLC 102% | SN12C renal 94.7% | UO-31 renal 73.7% | TK-10 renal 134% | ACHN renal 105% | CAKI-1 renal 72.6% | A498 renal 87.2% | CCRF-CEM leukemia 95.4% | MOLT-4 leukemia 103%

CN(C)c1ccc(C#Cc2c(F)cccc2Cl)cc1
inactive: EKVX NSCLC 63.5% | SN12C renal 82.2% | UO-31 renal 41.2% | TK-10 renal 96.8% | ACHN renal 83.5% | CAKI-1 renal 82.4% | A498 renal 42.6% | CCRF-CEM leukemia 88.6% | MOLT-4 leukemia 89.4%

CCn1nc(C#Cc2c(C)ccc3c(Nc4ccc(Cl)cc4)nccc23)c2c(N)ncnc21
inactive: EKVX NSCLC 36.6% | SN12C renal 15.6% | TK-10 renal 16.8% | CAKI-1 renal 18.8% | A498 renal 11.7% | CCRF-CEM leukemia 10.5% | MOLT-4 leukemia 20.9%
active: UO-31 renal 8.45% | ACHN renal 8.02%

Cc1cnc(Nc2ccc(N3CCN(C)CC3)cc2)nc1Nc1ccc(Cl)c(NS(=O)(=O)C(C)(C)C)c1
active: UO-31 renal -20.7% | TK-10 renal 0.435% | ACHN renal -4.72% | A498 renal -85.4% | MOLT-4 leukemia 10%
inactive: EKVX NSCLC 32.5% | SN12C renal 34% | CAKI-1 renal 25% | CCRF-CEM leukemia 34.2%

COC(=O)CCCNC(=O)C(=O)c1c(O)c(O)c(C(C)C)c2cc(C)c(-c3c(C)cc4c(C(C)C)c(O)c(O)c(C(=O)C(=O)NCCCC(=O)OC)c4c3O)c(O)c12
inactive: SN12C renal 16.6% | CAKI-1 renal 32.7% | CCRF-CEM leukemia 16.1%
active: EKVX NSCLC 2.47% | UO-31 renal -5.61% | TK-10 renal 7.48% | ACHN renal 3.45% | A498 renal -7.28% | MOLT-4 leukemia 8.94%

CCNCCNc1cc(-c2ccc(C#N)cc2)c(C#N)c2nc3ccccc3n12
active: UO-31 renal -21.3% | ACHN renal 3.09%
inactive: EKVX NSCLC 76% | SN12C renal 59.3% | TK-10 renal 82.3% | CAKI-1 renal 57.4% | A498 renal 60.7% | CCRF-CEM leukemia 27.5% | MOLT-4 leukemia 51.2%

CNC(=O)c1cc(Oc2ccc3nc(NC(=O)Nc4cc(C(F)(F)F)cc(C(F)(F)F)c4)sc3c2)ccn1
active: EKVX NSCLC -18.7% | SN12C renal -18.7% | UO-31 renal -69.9% | TK-10 renal -54.8% | ACHN renal -52.9% | CAKI-1 renal -17.6% | A498 renal -58.8% | CCRF-CEM leukemia 7.33% | MOLT-4 leukemia 0.825%

C[C@@H]1C(=O)N(C[C@H](Cc2ccccc2)N(Cc2ccccc2)Cc2ccccc2)[C@]1(Cc1ccccc1)C(=O)OC(C)(C)C
inactive: EKVX NSCLC 53.2% | SN12C renal 56.8% | UO-31 renal 41.2% | TK-10 renal 50.5% | ACHN renal 63.9% | CAKI-1 renal 55.2% | CCRF-CEM leukemia 70% | MOLT-4 leukemia 63.8%
active: A498 renal 8.49%

COc1cc(/C=C2\C=C(c3ccccc3)N(CCc3ccccc3)C2=O)cc(OC)c1OC
inactive: EKVX NSCLC 69.2% | SN12C renal 82% | UO-31 renal 69.2% | TK-10 renal 81.9% | ACHN renal 30.9% | CAKI-1 renal 80.1% | A498 renal 34.2% | CCRF-CEM leukemia 100% | MOLT-4 leukemia 94.8%

CN(C)c1ccc2cc(-c3ccc(Cl)c(Cl)c3)c(N)nc2c1
inactive: EKVX NSCLC 26.3% | SN12C renal 40.9% | UO-31 renal 33.2% | TK-10 renal 27.9% | ACHN renal 52.3% | CAKI-1 renal 39.5% | A498 renal 40.9% | CCRF-CEM leukemia 58% | MOLT-4 leukemia 31%
